Hits are enriched below; roughly 6.5% of the tested compounds scored in any of these assays.
FMDV inh – antivirals against foot and mouth disease virus. AID 1159524. 1.2% of 410,000 active. Potency, µM (titrated, usually from 57.9 µM), without a hit: top-dose activity change, negative = inhibition, most hits filed as inhibitors. FMDV antiviral cell-based qHTS; calls by dose curve; tested in HEK293T cells; note: read-out not given here; potency is the fitted concentration of half-maximal effect; nearly all actives have a fitted effect of over 45% in size
Vaccinia mCherry – vaccinia inhibition (mCherry reporter) | Vaccinia virus mCherry reporter infection, fluorescence | Potency, µM (highest dose often 36.5 µM), without a hit: top-dose activity change, negative = inhibition, actives largely listed as inhibitors | 0.63% of 310,000 active | AID 720579; calls by dose curve; tested in A549 cells; note: potency is the fitted concentration of half-maximal effect; nearly all actives have a fitted effect of over 35% in size
LASV entry inh – blocks Lassa virus binding to or entry into cells; Lassa virus pseudotype entry inhibition, cell reporter; Potency, µM (doses to about 37.9 µM), for inactives: at the top dose activity change, negative = inhibition, hits mostly inhibitors; 1.2% of 300,000 active; AID 540256; calls by dose curve; tested in HEK293 cells; note: potency is the fitted concentration of half-maximal effect; nearly all actives have a fitted effect of over 50% in size
HCMV antiviral – human cytomegalovirus inhibition; 4.5% of 410,000 active; HFF cells, HCMV-luciferase reporter, 72 h; hits give low values; activity change, negative = inhibition, % at 57.5 µM; in the data active = activity change below about -60%; inconclusive = no clear call, values can overlap the other calls; inactive = above about -39%
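Steps: HFFs plated, 16 h 37C; compounds added; HCMV-luciferase added to MOI 1 PFU/cell; 72 h 37C; OneGlo reagent, 5 min room temperature; luminescence read, normalized to controls.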
Vaccinia Venus – vaccinia inhibition (Venus reporter); Vaccinia virus Venus reporter expression, fluorescence; Potency, µM (series often up to 36.5 µM), for the others: at the top dose activity change, negative = inhibition, usual class: inhibitors; 0.46% of 330,000 active; AID 720580; calls by dose curve; tested in A549 cells; note: potency is the fitted concentration of half-maximal effect; nearly all actives have a fitted effect of over 30% in size
Marburg entry inh – blocks Marburg virus binding to or entry into cells; Marburg virus pseudotyped entry inhibition, cell reporter; Potency, µM (highest dose often 37.8 µM), inactives show at the highest dose activity change, negative = inhibition, usual class: inhibitors; 1.8% of 300,000 active; AID 540276; calls by dose curve; tested in HEK293 cells; note: potency is the fitted concentration of half-maximal effect
* = called active by the depositor; i = inactive; ? = inconclusive; / = not tested or not shown; ! = a repeat was not active; [ ] = dose if it differs, or a comment. % is set by controls: 0 for no effect and ±100 for the full control effect.

SMILES | FMDV inh | Vaccinia mCherry | LASV entry inh | HCMV antiviral | Vaccinia Venus | Marburg entry inh
CN(Cc1cccs1)c1ncnc2sccc12 | ? | / | -23% | -78* | / | -37%
O=C(CSc1nc(=O)n(Cc2ccco2)c2c1CCC2)NCc1ccccc1 | 33% | -9% | 2%[46.1 µM] | -11 | -5% | /
Cc1sc2ncnc(-n3nnc4ccccc43)c2c1C | -8% | / | / | ? | / | /
O=C1Cc2cc(S(=O)(=O)N3CCNCC3)ccc2N1 | -5% | -5% | 14% | -6 | 0% | 3%
COc1ccc(-c2oc3ccccc3c2C(=O)OCc2ccc([N+](=O)[O-])cc2)cc1 | -24% | -1% | / | -62* | -29% | /
Cc1nc2ccc(NC(=O)c3ccc(Cl)c(S(=O)(=O)N(C)c4ccccc4)c3)cc2s1 | 8.9µM* | ? | ? | -101* | ? | ?
COC(=O)C(Sc1ccc(Cl)cc1)C1SC(=S)N(Cc2ccccc2)C1=O (stereo not drawn) | 32µM* | -9% | / | -5 | -18% | /
CN(c1ccccc1)S(=O)(=O)c1cccc(C(=O)Nc2ccc3c(c2)CCC3)c1 | -16% | -14% | 16µM* | ? | -21% | 16%
CC1CCN(CCCNC(=O)c2cc3c(Cl)nc4ccccc4c3s2)CC1 | -23% | / | / | -91* | / | /
CN1C(=O)[C@H]2[C@@H](/C=C/c3ccccc3)N3C(=O)CN(Cc4ccccn4)C(=O)[C@@]3(C)[C@H]2C1=O | -3% | i | / | -30 | -2% | /
N#Cc1c[nH]n2c(NC3CCCC3)c(-c3ccc(Cl)cc3)nc12 | -11% | -19% | -27%[46.1 µM] | -20 | -14% | 1.4µM*
CN(c1ccccc1)S(=O)(=O)c1cccc(NC(=O)Nc2ccc(Cl)cc2C#N)c1 | -22% | i | 1% | 43 | -9% | 0%
Cc1ccc(C(NC(=O)NC(C)c2ccccc2)C(Cl)(Cl)Cl)cc1F (stereo not drawn) | ? | 22µM* | ? | -100* | ? | ?
CC(C)(C)C(=O)/C=c1\[nH]c(=O)/c(=C\c2ccc(F)cc2)s1 | -24% | / | -9% | 33 | 11µM* | -18%[46.1 µM]
COc1ccc(Nc2c3c(nc4ccccc24)CCC3)cc1Cl | ? | ? | -27%[46.1 µM] | -19 | ? | ?
CCOC(=O)C1(CCc2ccccc2)CCN(Cc2c(O)cccc2OC)CC1 | 32µM* | -29% | ? | -18 | -22% | ?
O=C(NCCCc1ccccc1)c1nn(-c2ccccc2F)nc1CO | ? | -8% | ? | -61* | -16% | 10%[46.1 µM]
Cc1ccc2c(c1)C(=O)C(=O)N2Cc1ccc(OCCC(C)C)cc1 | -19% | -16% | 1%[46.1 µM] | -95* | -8% | -12%[46.1 µM]
O=c1c2oc3ccccc3c2n(Cc2ccccc2F)c(=O)n1Cc1ccc2c(c1)OCO2 | -14% | -6% | 23%[46.1 µM] | -8 | -10% | /
COc1ccc(-c2csc3ncnc(N4CCN(c5cccc(OC)c5)CC4)c23)cc1 | ? | -14% | -6% | -24 | -4% | ?
O=[N+]([O-])c1ccn(-c2nc(-c3ccccc3)cc(C(F)(F)F)n2)n1 | 0% | -8% | 7%[46.1 µM] | -15 | 17% | -6%[46.1 µM]
CO[C@H]1CN(C)C(=O)c2ccc(NC(=O)C3CCC3)cc2OC[C@H](C)N(Cc2ccc(F)cc2)C[C@@H]1C | -28% | -15% | / | 0 | -16% | /
CCN1CCN(CC(=O)n2c3c(c4ccccc42)CC(C)CC3)CC1 (stereo not drawn) | -23% | / | -26% | -30 | -17% | ?
O=C1C=CC(O)(c2cc(=O)c3c(O)cc(O)cc3o2)C=C1 | 18µM* | 11µM* | ? | -96* | ? | ?
CC(C)NC(=NCc1ccc(Cl)cc1Cl)Nc1ccccc1 | -30% | / | / | -101* | / | /
SMILES | FMDV inh | Vaccinia mCherry | LASV entry inh | HCMV antiviral | Vaccinia Venus | Marburg entry inh
O=C(Nc1ccc(F)cc1)N(Cc1cccs1)Cc1cc2cc3c(cc2[nH]c1=O)OCO3 | 18µM* | ? | ? | -61* | ? | ?
COc1ccc(CN(C(=O)c2nsc(Cl)c2Cl)C(C(=O)NC2CCCC2)c2ccc(C)cc2)cc1 (stereo not drawn) | 13% | i | 16µM* | ? | -18% | ?
O=C(C1=COCCO1)N1CCN(S(=O)(=O)c2cccc(Br)c2)CC1 | -17% | / | / | -2 | / | /
COc1ccc2c(c1)C(C(Nc1ccccc1)c1ccc(Cl)cc1)C(=O)N2C (stereo not drawn) | / | / | / | 18 | / | /
COc1cc(C(=O)NCCC(=O)NCc2cccs2)cc(OC)c1OC | -18% | i | / | 33 | -4% | /
COc1cc2c(c(OC)c1OC)C(c1ccccc1)(c1ccccc1)CC2NC(=O)C(F)(F)F (stereo not drawn) | / | / | / | / | / | -10%[14.2 µM]
CCCCN1CCC(COC(=O)c2cc(Cl)c(N)c3c2OCCO3)CC1 | 0% | i | / | -21 | -12% | 11µM*
Cc1nn(C)c(C)c1/C=C/C(=O)c1ccc(Cl)cc1Cl | ? | ? | ? | -81* | ? | ?
CC1CCN(C(=O)c2cccc(S(=O)(=O)N3CCN(c4ccccc4)CC3)c2)CC1 | -10% | -10% | 2% | -21 | -8% | 17%
CS(=O)(=O)c1ccc(NC(=O)COc2ccccc2C(=O)Nc2ccccc2)cc1 | / | -15% | / | / | -17% | /
Clc1ccccc1/C=N/NC1=Nc2cccc3cccc1c23 | 36% | -29% | ? | 29 | 58% | ?
O=C(Nc1ccc(N2CCN(C(=O)c3ccc(Cl)cc3)CC2)cc1)c1ccc2c(c1)OCCO2 | 11µM* | ? | ? | -92* | ? | ?
N#C/C(=C\c1ccncc1)c1ccccn1 | -5% | -26% | -26% | -78* | -24% | ?
CC(N)Cc1c[nH]c2ccc(OCc3cccs3)cc12 (stereo not drawn) | 0% | -28% | 7% | ? | -12% | 21µM*
O=c1c2ccccc2[nH]c(=S)n1CCCN1CCN(c2ccccc2F)CC1 | -13% | / | / | -63* | / | /
S=C(NCCSCc1c(Cl)cccc1Cl)Nc1ccccc1 | 18% | / | -10% | ? | / | ?
CC(CSc1nc2ccccc2s1)Cn1c(N2CCCC2)nc2c1c(=O)[nH]c(=O)n2C (stereo not drawn) | -2% | -7% | -22% | ? | -23% | 8.9µM*
Cc1oc(C(C)(C)C)cc1C(=O)NCc1ccc2c(c1)OCO2 | 6% | -9% | -12%[46.1 µM] | 12 | 7% | -23%[46.1 µM]
COc1ccc(-n2c(C)cc(C(=O)CSc3ccc(NC(C)=O)cc3)c2C)cc1 | 0% | i | ? | 8 | -23% | -1%
Cc1ccc(NC(=O)c2ccccc2NS(=O)(=O)c2ccc(Cl)s2)cc1S(=O)(=O)N1CCOCC1 | ? | -23% | ? | -82* | ? | ?
NC(N)=N/N=C/c1c(Cl)cccc1Cl | -18% | -19% | ? | -73*! | -12% | 11µM*
CC(=O)Nc1ccc(C(=O)N/N=C/c2ccccc2OCc2ccccc2)cc1 | -1% | -20% | ? | -36 | -8% | ?
Cc1ccc2c(c1)c(/C=C/c1cc[n+](C)cc1)c(C)n2C | ? | -23% | / | -98* | i | /

Assay outcomes: PubChem BioAssay, National Center for Advancing Translational Sciences (NCATS)
